# Compound activity (PubChem)
# Most compounds without a hit are left out; they make up all but 8.2% or so of the library.
# ELG1 DNA repair: qHTS screen for small molecules that inhibit ELG1-dependent DNA repair in human embryonic kidney (HEK293T) cells expressing luciferase-tagged ELG1 | HEK293T ELG1-luciferase reporter, luminescence, 16 h; DNA damage induced by 5-fluorouridine | Potency, µM (titrated, usually from 46.1 µM), without a hit: at the highest dose activity change, negative = inhibition, most hits filed as inhibitors | 330,000 compounds, 2.3% hits | AID 504467, 2011; further: on the % scale 0 is the no-effect control and ±100 the full control effect; nearly all actives have a fitted effect of over 55% in size
#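 Overnight (16 hr) co-exposure of 2,000 cells/well to 5-fluorouridine and compound at 37 °C preceded detection. Luciferase was quantified via ONE-Glo luminescence; loss of signal denotes inhibition.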
# MCF10A rerep: A quantitative high throughput screen for small molecules that induce DNA re-replication in MCF 10a normal breast cells; MCF 10A DNA re-replication, Hoechst nuclear intensity, 48 h; Potency, µM (series often up to 46.1 µM), without a hit: at the highest dose activity, positive = re-replication, hits mostly activators; 350,000 compounds, 2.9% hits; AID 624296, 2012; further: % of control where 0% means no effect; nearly all actives have a fitted effect of over 50% in size
# SW480 rereplic: A quantitative high throughput screen for small molecules that induce DNA re-replication in SW480 colon adenocarcinoma cells. SW480 DNA re-replication, Hoechst DNA content imaging, 48 h. Potency, µM (highest dose often 46.1 µM), for inactives: top-dose re-replication activation, actives largely listed as activators. 340,000 compounds, 1.8% hits. AID 624297, 2012; further: % of control where 0% means no effect; nearly all actives have a fitted effect of over 55% in size
#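 Readout is total intensity of Hoechst-stained nuclei, excited at 405 nm and collected at 500-530 nm. Compound treatment lasted 48 hr at 37 C in 5% CO2 before staining.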
# KB-V1 MDR tox: qHTS assay for MDR1-selective chemotherapeutics: Primary screen using the drug-selected MDR subline cells KB-V1; KB-V1 MDR cells viability, CellTiter-Glo, 72 h; Potency, µM (highest dose often 46.1 µM), most hits filed as cytotoxic; 400,000 compounds, 3.4% hits; further: on the % scale 0 is the no-effect control and ±100 the full control effect; nearly all actives have a fitted effect of over 60% in size
#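 Luminescent ATP read-out (CellTiter-Glo, 10 min) measures survival of drug-selected KB-V1 MDR cells after 72 h, 37 degrees C compound exposure. Medium: phenol-red-free DMEM, 10% FBS. Values from fitted concentration-response curves.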
# KB-3-1 tox: qHTS assay for MDR1-selective chemotherapeutics: Primary screen using the parental adenocarcinoma cell KB-3-1 | Potency, µM (highest dose often 46.1 µM), most hits filed as cytotoxic | KB-3-1 viability, CellTiter-Glo ATP luminescence, 72 h | 400,000 compounds, 1.4% hits | AID 1347075, 2019; further: on the % scale 0 is the no-effect control and ±100 the full control effect; nearly all actives have a fitted effect of over 60% in size
#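 72 h, 37 °C compound treatment of KB-3-1 parental cells; CellTiter-Glo added, 10 min, luminescence read. Data corrected against DMSO-only plates and normalized before curve fitting.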
# * hit, by the source's call; i = inactive; ? = inconclusive; nt = no result shown; [ ] = another dose, or the depositor's remark. The call rests on the fitted dose curve; in most records, active means well fitted curve in the direction sought with a large enough effect; inconclusive means small, poorly fitted or top-dose-only effect, or another doubt; inactive means no such curve, though single readings can be large; an effect the other way counts as inactive or inconclusive. Potency means the concentration at half of the fitted maximal effect.
SMILES,ELG1 DNA repair,MCF10A rerep,SW480 rereplic,KB-V1 MDR tox,KB-3-1 tox
O=C(CSCc1cccc(Br)c1)N=Nc1c(O)[nH]c2ccccc12,-8.7%,1.0%,0.3%,i,i
S=c1sc2ccccc2n1CCc1ccncc1,?,-2.3%,4.0%,i,i
Cc1cc(-c2ccco2)c(C#N)c2nc3ccccc3n12,8.9%,18.4µM*,8.5%,i,?
CN(CC(=O)Nc1cccc(F)c1)C(=O)c1ccc(COc2ccccc2)o1,4.2%,8.0%,-2.4%,20.6µM*,i
CCOc1cc(C(N)=O)cc(OCC)c1OCC,1.9%,-25.6%,-3.3%[9.22 µM],i,i
CCOC(=O)C1CCCN(C(=O)c2ccc3nc(-c4ccc(OC)c(OC)c4)c(-c4ccc(OC)c(OC)c4)nc3c2)C1 (centres undefined),1.83µM*,1.4%,-9.1%,?,i
O=C(CCCSc1nc2ccccc2[nH]1)Nc1nnc(-c2ccccc2)o1,?,0.6%,-7.1%,i,i
CCOC(=O)c1cc(-c2ccccc2)n(CCC(=O)N2CCN(c3ccccn3)CC2)c1C,23.1µM*,4.8%,0.7%,?,?
COc1ccc(-c2nn(-c3ccccc3)cc2/C=C(\CC(=O)O)c2nc3ccccc3s2)cc1OC,0.6%,18.4µM*,2.1%,i,i
Cc1onc(-c2ccccc2)c1C(=O)OCC(=O)N(C)c1ccccc1,9.2%,0.8%,5.8%,i,i
CN1CCN(c2cccc(Nc3nn4c(=O)c5ccccc5nc4s3)c2)CC1,nt,nt,nt,i,i
COc1ccccc1CNC(=O)C1CCN(S(=O)(=O)c2ccc3c(c2)NC(=O)CO3)CC1,11.8%,-5.3%,-20.0%,i,i
CC(=O)/C(C#N)=C1\NC(=O)C(Cc2ccccc2)S1 (centres undefined),3.1%,23.7%,?,13µM*,14.6µM*
O=[N+]([O-])c1cc(/C=N/Nc2nc3ccccc3[nH]2)c(O)cc1O,?,3.26µM*,?,i,i
CCCCCCCN(c1ccccc1)[C@@H]1C[C@H]2CCCC(=O)N3CC[C@@H](C1)[C@@H]23,nt,?,6.2%,?,?
COc1ccc(C(C(=O)NC2CCCC2)N(C(=O)c2snc(C(N)=O)c2N)c2cccc(O)c2)cc1 (centres undefined),16.4µM*,6.7%,-2.1%,i,i
Cc1cc(C)cc(OCC(=O)N/N=C\c2cn(C)nc2C)c1,3.0%,-5.5%,-1.3%,?,i
FC(F)(F)c1cccc(CN2CCC(c3cc(-c4cccs4)n[nH]3)CC2)c1,?,13µM*,?,?,?
CCNc1ccc(S(=O)(=O)C(F)(F)F)cc1NC(=O)C12CCC(CC1)C2,-0.7%,8.7%,8.8%,i,i
COc1ccccc1C(CNC(=O)c1cccc(NS(=O)(=O)c2ccc(C)c(F)c2)c1)N1CCCC1 (centres undefined),-10.9%,2.6%,-6.8%,i,i
COc1ccc(C(=O)N2CCN(c3ccc(C)cc3)CC2)cc1OC,-17.9%,-1.1%,-3.6%,i,i
CC(=O)Nc1ccc(S(=O)(=O)N2c3ccccc3C(C)=CC2(C)C)cc1,10.9%,?,?,?,3.26µM*
CCOC(=O)c1cnc(-n2cc(C)cn2)nc1Nc1ccccc1OCC,?,9.8%,-4.1%,1.16µM*,?
COC(=O)[C@H](CC(C)C)NS(=O)(=O)NC(=O)OC(C)(C)C,nt,nt,nt,i,i
CS(=O)(=O)N(CC(=O)NCCc1ccccc1)c1cccc([N+](=O)[O-])c1,6.2%,0.651µM*,-33.9%,i,i
COc1ccc(NC(=O)C2CCCN(c3ncccn3)C2)cc1 (centres undefined),?,-25.4%,-28.8%,i,i
